G9a inh = qHTS Assay for Inhibitors of Histone Lysine Methyltransferase G9a; G9a H3K9 monomethylation, AlphaScreen, 2 h; 350,000 tested, 8.8% active; Potency, µM (series often up to 102 µM), inactives show at the highest dose activity, negative = inhibition, actives largely listed as inhibitors; further: potency means the concentration at half of the fitted maximal effect; on the % scale 0 is the no-effect control and ±100 the full control effect; nearly all actives have a fitted effect of over 75% in size
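Enzyme 20 nM + cpd, 15 min RT; add b-H3K9 pep 500 nM / SAM 20 uM; 2 h RT; anti-H3K9me1 Ab 0.5 ug/mL + SA donor / anti-rabbit acceptor beads 20 ug/mL each, 10 min; AlphaScreen read.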
HP1b chromo inh = HTS for Inhibitors of HP1-beta Chromodomain Interactions with Methylated Histone Tails; Chromobox protein homolog 1 (Homo sapiens), P83916; AlphaScreen HP1-beta / biotin-H3K9me3 peptide binding; Potency, µM (top dose mostly 114 µM), for inactives: top-dose activity change, negative = inhibition, most hits filed as inhibitors; 390,000 tested, 0.56% active; AID 540317, 2011; further: potency means the concentration at half of the fitted maximal effect; nearly all actives have a fitted effect of over 70% in size
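HP1-beta protein (50 nM final) preincubated 30 min at room temperature with biotinylated H3(1-18)K9me3 peptide (50 nM) in PBS pH 7.4, 0.01% Tween-20, then compound added for 30 min. AlphaScreen streptavidin donor/nickel chelate acceptor beads (10 ug/mL final), 30 min dark, luminescence read.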
JMJD2A Tudor = qHTS Assay for Inhibitors of JMJD2A-Tudor Domain. Lysine-specific demethylase 4A (Homo sapiens), O75164. AlphaScreen JMJD2A-Tudor / H3K4me3 peptide binding. Potency, µM (top dose mostly 114 µM), inactives show at the highest dose activity change, negative = inhibition, hits mostly inhibitors. 390,000 tested, 4.4% active. AID 504339, 2011; further: potency means the concentration at half of the fitted maximal effect; on the % scale 0 is the no-effect control and ±100 the full control effect; nearly all actives have a fitted effect of over 50% in size
Six1-Eya2 blk = qHTS Assay for Inhibitors of the Six1/Eya2 Interaction; AlphaScreen GST-Six1/His-Eya2 binding, biochemical; stronger effect = lower value; activity change, % (test concentration not listed); 360,000 tested, 0.56% active; in the data active means activity change below about -65%; inconclusive means mostly about -30% to -63%; further: on the % scale 0 is the no-effect control and ±100 the full control effect
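AlphaScreen luminescence read after one hour at 37 °C in darkness. Pin-transferred compounds met GST-Six1 and His-Eya2 protein (5X stock 250 nM/500 nM) plus glutathione donor and Ni-chelate acceptor beads (5X, 50 ug/mL).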
CtBP-E1A blk = qHTS Assay for Inhibitors of the CtBP/E1A Interaction. 340,000 tested, 0.49% active. AlphaScreen GST-E1A/His-CtBP binding, 1536-well; stronger effect = lower value. CtBP / adenovirus E1A interaction (AlphaScreen). activity change, % (test concentration not listed). AID 651724, 2012; in the data active means activity change below about -65%; inconclusive means mostly about -30% to -63%; further: on the % scale 0 is the no-effect control and ±100 the full control effect
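GST-E1A and His-tagged CtBP (125 nM each as 5X stock) were preincubated with pin-transferred compound for 2 h at 37 °C in the dark, then glutathione donor and nickel acceptor beads were added for 1 h before AlphaScreen reading.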
BAZ2B inh = qHTS Assay for Inhibitors of BAZ2B; Bromodomain adjacent to zinc finger domain protein 2B (Homo sapiens), Q9UIF8; AlphaScreen BAZ2B-H3K14Ac peptide displacement; Potency, µM (doses to about 114 µM), inactives show at the top dose activity change, negative = inhibition, most hits filed as inhibitors; 360,000 tested, 4.4% active; further: potency means the concentration at half of the fitted maximal effect; on the % scale 0 is the no-effect control and ±100 the full control effect; nearly all actives have a fitted effect of over 60% in size
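AlphaScreen luminescence quantifies BAZ2B engagement of H3K14Ac peptide; the protein and biotinylated peptide are both at 50 nM final, buffer PBS pH 7.4 with 0.01% Tween-20, all steps at room temperature.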
Starred values were filed as active, the others as inactive; ? = inconclusive; / = no result shown; [ ] = dose if it differs, or a comment. The list is not random: actives were taken first. Their share in the collection is about 10%. Unless noted, the call rests on the fitted dose curve; in most records, active means well fitted inhibition curve with a large enough effect; inconclusive means small, poorly fitted or top-dose-only effect; inactive means no such curve, though single readings can be large or run the other way.

SMILES	G9a inh	HP1b chromo inh	JMJD2A Tudor	Six1-Eya2 blk	CtBP-E1A blk	BAZ2B inh
CC(C)C(=O)N1c2nc(-c3ccco3)nn2C2(CCCCC2)[C@@H]2CCCC[C@@H]21	?	41%	-14%	/	/	?
CCCC(=O)NC(=S)Nc1sc2c(c1C(N)=O)CCC2	7.9µM*	13%	-19%	-12	-14	-7%
Cc1oc(-c2ccccc2F)nc1CS(=O)(=O)CC(=O)NCCc1ccc(Cl)cc1	5%[59 µM]	39%	-7%	/	/	-16%
COc1ccccc1C(=O)NC(CCSC)C(=O)OCC(=O)NC(=O)NCc1ccco1 (centres undefined)	-9%[59 µM]	-12%	?	-5	3	50µM*
CCN(CC)c1ccc(NS(=O)(=O)c2ccc3c(c2)CCCN3C(C)=O)c(C)c1	11µM*	-5%[57 µM]	50µM*	/	/	40µM*
Cc1cc(/C=N/NC(=O)c2c(Br)cnn2C)c(C)n1-c1cccc(Br)c1	?	?	?	-16	4	28µM*
CC(=O)c1c(C)[nH]c(C2=NNC(=NC(C)(C)C)SC2)c1C	32µM*	27%	-15%	-1	3	/
CCOc1cc(NC(=O)c2ccco2)c(OCC)cc1NC(=O)Cc1ccc(OC)c(OC)c1	18%[59 µM]	4%	-34%	-4	-3	-26%
O=C(CN1C(=O)/C(=C\C=C\c2ccccc2)SC1=S)Nc1ccc(F)cc1	-40%[59 µM]	2%	-22%	-2	0	-28%
CN(C)/C=N/c1nc(Sc2ccc(C(F)(F)F)cc2[N+](=O)[O-])n[nH]1	-1%	11%	-10%	16	-21	-2%
CCOC(=O)Cn1c(=O)oc2cc(S(=O)(=O)N3CCN(c4cc(C)ccc4C)CC3)ccc21	-5%[59 µM]	6%	-18%	/	/	-18%
CCN1C(=O)/C(=C2\C=Cc3ccccc3N2CC)SC1=S	?	3.2µM*	2.8µM*	?	?	8.9µM*
COc1ccc(-n2c(COc3cccc(C)c3)nnc2SCC(=O)O)cc1	-4%	32%	-16%	6	3	2%
COc1cccc(OC)c1OCCCCN1CCCCC1	11µM*	-38%	40µM*	-1	13	50µM*
COc1ccc(-n2c(O)c(/C=N/NS(=O)(=O)c3cccc([N+](=O)[O-])c3)c3ccccc3c2=O)cc1OC	40µM*	3%	?	-9	-6	50µM*
Cc1ccc(C)c(Cn2c(=O)c3c(nc4n3CCN4c3ccccc3)n(C)c2=O)c1	-32%[59 µM]	7%	-19%	/	/	-14%
COc1ccc(NC(=O)c2ccco2)cc1NC(=O)c1ccc(OC(C)C)cc1	-48%[59 µM]	17%	-32%	/	/	?
COc1ccc(CN(Cc2ccco2)C(=O)c2ccccc2F)cc1	5%[59 µM]	30%	-22%	/	/	-20%
Cc1cc2ccccc2n1CCNC(=O)c1ccccc1F	-6%[59 µM]	-9%	-35%	/	/	-39%
O=Nc1ccc(NO)c2ccccc12	/	/	/	-2	-17	/
CCN(CC)S(=O)(=O)c1ccc2c(c1)N(CC(=O)N1CCN(c3cccc(C)c3C)CC1)C(=O)CO2	-1%[59 µM]	30%	-24%	/	/	-1%
O=C(O)C1C2C=CC(O2)C1C(=O)Nc1cccc(C(F)(F)F)c1 (centres undefined)	/	26%	-16%	1	1	4%
CC1CCc2c(sc(Nc3nc4c(F)cccc4s3)c2C(N)=O)C1 (centres undefined)	10µM*	-6%	?	1	7	-3%
COc1ccc(CNc2ncnc3cc(OC)c(OC)cc23)cc1OC	45µM*	13%	-18%	-8	-11	-18%
NS(=O)(=O)c1cccc(NC(=O)CCCNC(=O)c2ccc(Cl)cc2)c1	19%	18%	-10%	-4	-19	-10%
SMILES	G9a inh	HP1b chromo inh	JMJD2A Tudor	Six1-Eya2 blk	CtBP-E1A blk	BAZ2B inh
COc1ccc(C(=O)N/C(=C/c2ccco2)C(=O)N2CCCCCC2)cc1	35µM*	21%	-23%	-3	-2	?
CC(/C=C/C=C(\C)C(=O)O[C@@H]1O[C@H](CO[C@@H]2O[C@H](CO)[C@@H](O)[C@H](O)[C@H]2O)[C@@H](O)[C@H](O)[C@H]1O)=C\C=C\C=C(C)\C=C\C=C(/C)C(=O)O[C@@H]1O[C@H](CO[C@@H]2O[C@H](CO)[C@@H](O)[C@H](O)[C@H]2O)[C@@H](O)[C@H](O)[C@H]1O	18µM*	/	/	/	/	/
Cc1ccc(C)c(NC(=O)CCN2CCc3ccccc3C2)c1	50µM*	29%	-15%	-1	2	-39%
C/C(N)=C(/C#N)C(=O)CSc1nc2cc(Cl)ccc2s1	14µM*	10%	-19%	-14	-3	-10%
COCCSc1nnc(NC(=O)C2CC(=O)N(c3ccc(OC)cc3)C2)s1 (centres undefined)	17%[59 µM]	42%	0%	0	5	-12%
COc1ccc(OCCN(C)Cc2c(O)ccc3ccccc23)cc1	7.1µM*	-8%	?	-7	-2	-1%
C/C=C/c1ccc(OCC(O)CN(C)Cc2ccc(SC)cc2)c(OC)c1 (centres undefined)	71µM*	?	4µM*	-19	/	50µM*
Cc1cc2ccccc2n1CCNC(=O)c1ccc(Br)cc1	-27%[59 µM]	11%	-30%	/	/	-15%
O=C(N/N=C/c1cc(Br)ccc1OC(=O)c1ccc(Br)cc1)c1ccncc1	21%	?	89µM*	-79*	-91*	50µM*
Clc1cccc(-c2noc3ncnc(NC4CCCCC4)c23)c1	3%[59 µM]	48%	-5%	/	/	-1%
COc1ccc(C2CC(=O)c3cc(-c4nc(-c5cccc(Cl)c5)cs4)c(=O)[nH]c3C2)cc1 (centres undefined)	-7%[59 µM]	53%	-1%	/	/	1%
CC(=O)c1ccc(OCC(O)CN2CCN(c3ccc(F)cc3)CC2)cc1 (centres undefined)	?	-22%	-18%	7	1	?
CC(=O)c1ccc(NC(=O)c2ccc(CN3C(=O)CCn4nc(C)cc43)cc2)cc1	-26%[59 µM]	13%	-16%	/	/	-15%
Cn1cccc1/C=N/NC(=O)c1cc2ccccc2cc1O	-8%	?	?	-23	-21	28µM*
COc1cc(/C=C2/C(=O)N(c3ccc(C(=O)O)cc3)N=C2C)cc(OC)c1O	40µM*	?	-22%	-7	2	?
CC1(C)CC(=O)C(Sc2nnc(-c3ccc(O)cc3)n2CC2CCCO2)C(=O)C1 (centres undefined)	28µM*	42%	-21%	6	6	?
CC(=O)NCCNc1ncnc2ccc(-c3ccccc3C)cc12	2%[0.501 µM]	/	/	/	/	/
